Test results: ChEMBL document CHEMBL1961873, “Compounds: GSK PKIS; Assays: Nanosyn kinase panel” (2012)

Key:
[1] = target: T1, Inhibitor of nuclear factor kappa-B kinase subunit epsilon (Homo sapiens) (UniProt Q14164); details: at 1 µM;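 further: reported values are averaged percent inhibition figures against human IKKε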
T1 sequence (whole entry): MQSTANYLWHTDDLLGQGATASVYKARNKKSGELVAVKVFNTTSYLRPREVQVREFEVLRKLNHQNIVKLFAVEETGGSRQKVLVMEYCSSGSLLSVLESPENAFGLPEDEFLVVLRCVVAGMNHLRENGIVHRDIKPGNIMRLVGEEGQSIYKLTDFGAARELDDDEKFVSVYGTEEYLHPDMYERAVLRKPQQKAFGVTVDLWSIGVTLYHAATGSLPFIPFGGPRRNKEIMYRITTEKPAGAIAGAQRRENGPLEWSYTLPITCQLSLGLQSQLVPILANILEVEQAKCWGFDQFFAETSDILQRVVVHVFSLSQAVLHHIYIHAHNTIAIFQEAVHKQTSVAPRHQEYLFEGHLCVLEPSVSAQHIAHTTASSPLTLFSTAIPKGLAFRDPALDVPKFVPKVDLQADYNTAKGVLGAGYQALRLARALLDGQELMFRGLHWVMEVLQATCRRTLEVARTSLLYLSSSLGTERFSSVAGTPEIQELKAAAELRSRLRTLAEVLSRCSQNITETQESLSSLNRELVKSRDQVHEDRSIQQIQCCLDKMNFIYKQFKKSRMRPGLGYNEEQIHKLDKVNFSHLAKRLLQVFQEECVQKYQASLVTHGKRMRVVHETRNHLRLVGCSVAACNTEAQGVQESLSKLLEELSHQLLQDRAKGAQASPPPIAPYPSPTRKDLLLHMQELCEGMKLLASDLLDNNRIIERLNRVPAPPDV

[2] = target: T2, Serine/threonine-protein kinase Nek1 (Homo sapiens) (UniProt Q96PY6); details: at 0.1 µM
T2 sequence (whole entry): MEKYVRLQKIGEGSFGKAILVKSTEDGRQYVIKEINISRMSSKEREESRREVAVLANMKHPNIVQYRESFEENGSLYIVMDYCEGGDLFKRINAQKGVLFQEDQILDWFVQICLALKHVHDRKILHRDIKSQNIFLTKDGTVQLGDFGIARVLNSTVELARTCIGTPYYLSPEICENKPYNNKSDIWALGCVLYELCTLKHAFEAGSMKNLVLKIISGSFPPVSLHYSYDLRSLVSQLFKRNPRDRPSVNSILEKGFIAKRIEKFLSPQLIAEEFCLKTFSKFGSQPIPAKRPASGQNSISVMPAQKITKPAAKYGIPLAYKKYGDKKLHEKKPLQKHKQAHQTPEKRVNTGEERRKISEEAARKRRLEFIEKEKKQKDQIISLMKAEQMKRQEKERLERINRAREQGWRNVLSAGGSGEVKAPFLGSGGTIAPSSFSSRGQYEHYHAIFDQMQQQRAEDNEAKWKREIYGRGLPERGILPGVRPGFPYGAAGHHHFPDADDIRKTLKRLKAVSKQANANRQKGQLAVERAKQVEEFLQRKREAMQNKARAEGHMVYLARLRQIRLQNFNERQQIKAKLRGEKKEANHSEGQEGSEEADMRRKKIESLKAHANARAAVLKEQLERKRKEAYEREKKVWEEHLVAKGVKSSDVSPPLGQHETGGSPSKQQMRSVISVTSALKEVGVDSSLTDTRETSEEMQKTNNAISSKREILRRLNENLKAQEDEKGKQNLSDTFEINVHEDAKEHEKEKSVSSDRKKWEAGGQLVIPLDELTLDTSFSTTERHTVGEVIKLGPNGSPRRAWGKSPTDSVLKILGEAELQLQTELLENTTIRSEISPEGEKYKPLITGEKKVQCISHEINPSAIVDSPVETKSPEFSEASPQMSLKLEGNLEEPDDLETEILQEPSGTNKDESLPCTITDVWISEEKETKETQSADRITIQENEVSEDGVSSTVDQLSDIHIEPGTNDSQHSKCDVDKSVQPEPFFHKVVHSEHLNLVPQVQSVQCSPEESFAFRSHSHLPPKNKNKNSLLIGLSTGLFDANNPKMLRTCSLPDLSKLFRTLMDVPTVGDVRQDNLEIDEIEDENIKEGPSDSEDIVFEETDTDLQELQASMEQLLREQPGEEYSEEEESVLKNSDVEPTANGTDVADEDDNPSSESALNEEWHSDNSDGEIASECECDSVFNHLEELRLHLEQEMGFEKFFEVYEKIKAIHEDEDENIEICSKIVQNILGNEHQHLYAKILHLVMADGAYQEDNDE

[3] = target: T2, Serine/threonine-protein kinase Nek1 (Homo sapiens); details: at 1 µM
[4] = target: T3, Serine/threonine-protein kinase Nek2 (Homo sapiens) (UniProt P51955); details: at 0.1 µM
T3 sequence (whole entry): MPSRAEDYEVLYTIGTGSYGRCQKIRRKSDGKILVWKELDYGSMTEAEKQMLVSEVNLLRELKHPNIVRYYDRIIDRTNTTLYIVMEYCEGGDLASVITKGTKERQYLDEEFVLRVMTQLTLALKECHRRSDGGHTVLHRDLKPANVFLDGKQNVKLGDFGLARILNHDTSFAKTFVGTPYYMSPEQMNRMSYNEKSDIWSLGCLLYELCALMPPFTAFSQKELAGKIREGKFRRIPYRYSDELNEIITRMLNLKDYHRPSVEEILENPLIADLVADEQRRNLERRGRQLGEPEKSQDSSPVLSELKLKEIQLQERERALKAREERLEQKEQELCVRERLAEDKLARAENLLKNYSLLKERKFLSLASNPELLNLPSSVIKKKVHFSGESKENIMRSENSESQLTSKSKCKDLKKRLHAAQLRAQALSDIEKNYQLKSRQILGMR

[5] = target: T3, Serine/threonine-protein kinase Nek2 (Homo sapiens); details: at 1 µM
[6] = target: Serine/threonine-protein kinase Nek6 (Homo sapiens) (UniProt Q9HC98); details: at 0.1 µM
[7] = target: Serine/threonine-protein kinase Nek6 (Homo sapiens) (UniProt Q9HC98); details: at 1 µM
[8] = target: Serine/threonine-protein kinase Nek7 (Homo sapiens) (UniProt Q8TDX7); details: at 0.1 µM
[9] = target: Serine/threonine-protein kinase Nek7 (Homo sapiens) (UniProt Q8TDX7); details: at 1 µM
[10] = target: T4, Serine/threonine-protein kinase Nek9 (Homo sapiens) (UniProt Q8TD19); details: at 0.1 µM
T4 sequence (whole entry): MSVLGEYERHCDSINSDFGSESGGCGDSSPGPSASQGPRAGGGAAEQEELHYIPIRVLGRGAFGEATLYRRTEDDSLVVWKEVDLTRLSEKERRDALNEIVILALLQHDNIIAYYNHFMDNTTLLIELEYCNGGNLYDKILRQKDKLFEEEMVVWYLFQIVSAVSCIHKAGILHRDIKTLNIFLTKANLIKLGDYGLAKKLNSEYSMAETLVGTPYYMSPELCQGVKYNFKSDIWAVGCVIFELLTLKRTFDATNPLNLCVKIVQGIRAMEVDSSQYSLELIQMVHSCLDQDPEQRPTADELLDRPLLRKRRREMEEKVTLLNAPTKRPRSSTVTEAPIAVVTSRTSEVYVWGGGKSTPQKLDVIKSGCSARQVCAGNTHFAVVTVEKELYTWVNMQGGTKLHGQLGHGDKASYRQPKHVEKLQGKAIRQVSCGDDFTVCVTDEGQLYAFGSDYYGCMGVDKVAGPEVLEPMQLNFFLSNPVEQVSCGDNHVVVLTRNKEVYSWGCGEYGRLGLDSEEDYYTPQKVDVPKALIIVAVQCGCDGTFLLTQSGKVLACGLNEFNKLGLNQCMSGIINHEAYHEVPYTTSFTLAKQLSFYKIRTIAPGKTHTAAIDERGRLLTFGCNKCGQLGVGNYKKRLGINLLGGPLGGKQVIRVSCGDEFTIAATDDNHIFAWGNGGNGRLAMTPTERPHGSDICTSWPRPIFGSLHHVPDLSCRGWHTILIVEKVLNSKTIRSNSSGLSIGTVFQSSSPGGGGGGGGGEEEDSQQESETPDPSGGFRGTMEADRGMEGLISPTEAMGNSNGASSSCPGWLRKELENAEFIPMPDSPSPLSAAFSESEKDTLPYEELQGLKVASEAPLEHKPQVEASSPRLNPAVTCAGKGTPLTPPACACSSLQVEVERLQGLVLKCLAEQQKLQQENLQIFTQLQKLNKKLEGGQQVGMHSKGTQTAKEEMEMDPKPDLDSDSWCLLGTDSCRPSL

[11] = target: T4, Serine/threonine-protein kinase Nek9 (Homo sapiens); details: at 1 µM
[12] = target: Serine/threonine-protein kinase PLK1 (Homo sapiens) (UniProt P53350); details: at 0.1 µM
[13] = target: Serine/threonine-protein kinase PLK1 (Homo sapiens) (UniProt P53350); details: at 1 µM
[14] = target: T5, Dual specificity protein kinase TTK (Homo sapiens) (UniProt P33981); details: at 0.1 µM
T5 sequence (whole entry): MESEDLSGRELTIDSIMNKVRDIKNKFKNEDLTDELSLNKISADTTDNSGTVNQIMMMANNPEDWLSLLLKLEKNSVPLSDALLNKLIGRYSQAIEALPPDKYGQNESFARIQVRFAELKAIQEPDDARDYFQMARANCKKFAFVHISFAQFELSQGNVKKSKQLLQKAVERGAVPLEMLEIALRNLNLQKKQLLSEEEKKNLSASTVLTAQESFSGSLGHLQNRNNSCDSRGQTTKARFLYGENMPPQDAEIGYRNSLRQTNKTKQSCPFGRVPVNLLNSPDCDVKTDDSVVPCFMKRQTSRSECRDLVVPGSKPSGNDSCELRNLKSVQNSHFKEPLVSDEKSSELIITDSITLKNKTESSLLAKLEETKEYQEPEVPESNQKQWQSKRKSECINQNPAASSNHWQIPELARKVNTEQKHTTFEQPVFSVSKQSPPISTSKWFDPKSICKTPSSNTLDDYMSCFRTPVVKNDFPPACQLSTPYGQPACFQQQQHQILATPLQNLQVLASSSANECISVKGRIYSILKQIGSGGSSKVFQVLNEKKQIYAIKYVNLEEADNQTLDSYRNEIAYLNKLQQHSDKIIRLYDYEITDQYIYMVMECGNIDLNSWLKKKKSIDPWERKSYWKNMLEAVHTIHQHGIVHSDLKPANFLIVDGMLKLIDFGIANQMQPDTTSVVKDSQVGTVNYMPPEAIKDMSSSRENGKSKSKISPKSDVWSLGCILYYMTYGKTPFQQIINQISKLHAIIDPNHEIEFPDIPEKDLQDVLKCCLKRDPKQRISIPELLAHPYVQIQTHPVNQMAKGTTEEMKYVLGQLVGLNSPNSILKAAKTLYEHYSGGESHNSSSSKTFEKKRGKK

[15] = test system: T6, Receptor-type tyrosine-protein kinase FLT3 (Homo sapiens), P36888 [D835Y]; details: at 1 µM
T6 sequence (whole entry): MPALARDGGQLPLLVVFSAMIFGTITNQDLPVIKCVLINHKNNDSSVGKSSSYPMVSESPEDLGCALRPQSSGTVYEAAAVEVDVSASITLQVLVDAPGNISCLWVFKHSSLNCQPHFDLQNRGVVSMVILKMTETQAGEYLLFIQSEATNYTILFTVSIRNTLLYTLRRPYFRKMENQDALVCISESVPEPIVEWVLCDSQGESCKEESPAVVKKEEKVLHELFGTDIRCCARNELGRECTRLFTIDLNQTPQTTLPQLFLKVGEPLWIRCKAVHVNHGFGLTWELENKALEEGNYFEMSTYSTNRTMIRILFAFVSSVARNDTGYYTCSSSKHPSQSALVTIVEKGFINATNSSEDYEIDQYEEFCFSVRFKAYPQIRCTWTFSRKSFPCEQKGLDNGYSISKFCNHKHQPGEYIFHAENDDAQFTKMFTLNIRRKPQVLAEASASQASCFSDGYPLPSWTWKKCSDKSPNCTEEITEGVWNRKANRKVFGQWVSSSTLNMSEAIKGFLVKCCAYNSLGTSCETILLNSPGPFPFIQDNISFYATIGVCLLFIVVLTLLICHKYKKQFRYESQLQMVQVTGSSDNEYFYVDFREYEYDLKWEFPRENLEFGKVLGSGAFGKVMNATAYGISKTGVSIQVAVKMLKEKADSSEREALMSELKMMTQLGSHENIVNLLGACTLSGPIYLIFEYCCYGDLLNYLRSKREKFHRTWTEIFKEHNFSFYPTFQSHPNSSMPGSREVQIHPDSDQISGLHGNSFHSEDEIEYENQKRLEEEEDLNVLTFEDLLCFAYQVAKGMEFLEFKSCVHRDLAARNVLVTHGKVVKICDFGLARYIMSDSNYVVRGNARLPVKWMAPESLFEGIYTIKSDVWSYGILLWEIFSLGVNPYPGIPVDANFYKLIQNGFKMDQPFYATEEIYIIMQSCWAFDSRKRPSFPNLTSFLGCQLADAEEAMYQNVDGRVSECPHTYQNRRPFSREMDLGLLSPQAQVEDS

[16] = target: Vascular endothelial growth factor receptor 3 (Homo sapiens) (UniProt P35916); details: at 0.1 µM
[17] = target: Vascular endothelial growth factor receptor 3 (Homo sapiens) (UniProt P35916); details: at 1 µM
[18] = target: Macrophage colony-stimulating factor 1 receptor (Homo sapiens) (UniProt P07333); details: at 0.1 µM
[19] = target: Macrophage colony-stimulating factor 1 receptor (Homo sapiens) (UniProt P07333); details: at 1 µM
[20] = target: Tyrosine-protein kinase Fyn (Homo sapiens) (UniProt P06241); details: at 0.1 µM
Tyrosine-protein kinase Fyn (Homo sapiens), sequence (P06241 2-537 limits assumed): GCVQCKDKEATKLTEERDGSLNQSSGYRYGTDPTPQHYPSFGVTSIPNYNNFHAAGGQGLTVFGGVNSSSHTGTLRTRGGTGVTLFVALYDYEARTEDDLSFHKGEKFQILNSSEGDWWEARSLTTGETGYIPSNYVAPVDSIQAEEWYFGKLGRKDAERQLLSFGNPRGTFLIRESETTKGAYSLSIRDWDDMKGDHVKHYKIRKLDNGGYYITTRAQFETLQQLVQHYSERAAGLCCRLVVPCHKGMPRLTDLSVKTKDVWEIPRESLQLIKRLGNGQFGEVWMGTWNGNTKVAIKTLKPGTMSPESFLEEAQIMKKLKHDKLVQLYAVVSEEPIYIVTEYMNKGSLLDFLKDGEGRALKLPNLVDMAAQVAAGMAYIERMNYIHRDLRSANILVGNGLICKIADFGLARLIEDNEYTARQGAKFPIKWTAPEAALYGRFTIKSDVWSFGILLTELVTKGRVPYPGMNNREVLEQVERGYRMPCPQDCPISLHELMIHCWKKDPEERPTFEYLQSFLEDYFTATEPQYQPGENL

Vascular endothelial growth factor receptor 3 (Homo sapiens), sequence (P35916 whole entry): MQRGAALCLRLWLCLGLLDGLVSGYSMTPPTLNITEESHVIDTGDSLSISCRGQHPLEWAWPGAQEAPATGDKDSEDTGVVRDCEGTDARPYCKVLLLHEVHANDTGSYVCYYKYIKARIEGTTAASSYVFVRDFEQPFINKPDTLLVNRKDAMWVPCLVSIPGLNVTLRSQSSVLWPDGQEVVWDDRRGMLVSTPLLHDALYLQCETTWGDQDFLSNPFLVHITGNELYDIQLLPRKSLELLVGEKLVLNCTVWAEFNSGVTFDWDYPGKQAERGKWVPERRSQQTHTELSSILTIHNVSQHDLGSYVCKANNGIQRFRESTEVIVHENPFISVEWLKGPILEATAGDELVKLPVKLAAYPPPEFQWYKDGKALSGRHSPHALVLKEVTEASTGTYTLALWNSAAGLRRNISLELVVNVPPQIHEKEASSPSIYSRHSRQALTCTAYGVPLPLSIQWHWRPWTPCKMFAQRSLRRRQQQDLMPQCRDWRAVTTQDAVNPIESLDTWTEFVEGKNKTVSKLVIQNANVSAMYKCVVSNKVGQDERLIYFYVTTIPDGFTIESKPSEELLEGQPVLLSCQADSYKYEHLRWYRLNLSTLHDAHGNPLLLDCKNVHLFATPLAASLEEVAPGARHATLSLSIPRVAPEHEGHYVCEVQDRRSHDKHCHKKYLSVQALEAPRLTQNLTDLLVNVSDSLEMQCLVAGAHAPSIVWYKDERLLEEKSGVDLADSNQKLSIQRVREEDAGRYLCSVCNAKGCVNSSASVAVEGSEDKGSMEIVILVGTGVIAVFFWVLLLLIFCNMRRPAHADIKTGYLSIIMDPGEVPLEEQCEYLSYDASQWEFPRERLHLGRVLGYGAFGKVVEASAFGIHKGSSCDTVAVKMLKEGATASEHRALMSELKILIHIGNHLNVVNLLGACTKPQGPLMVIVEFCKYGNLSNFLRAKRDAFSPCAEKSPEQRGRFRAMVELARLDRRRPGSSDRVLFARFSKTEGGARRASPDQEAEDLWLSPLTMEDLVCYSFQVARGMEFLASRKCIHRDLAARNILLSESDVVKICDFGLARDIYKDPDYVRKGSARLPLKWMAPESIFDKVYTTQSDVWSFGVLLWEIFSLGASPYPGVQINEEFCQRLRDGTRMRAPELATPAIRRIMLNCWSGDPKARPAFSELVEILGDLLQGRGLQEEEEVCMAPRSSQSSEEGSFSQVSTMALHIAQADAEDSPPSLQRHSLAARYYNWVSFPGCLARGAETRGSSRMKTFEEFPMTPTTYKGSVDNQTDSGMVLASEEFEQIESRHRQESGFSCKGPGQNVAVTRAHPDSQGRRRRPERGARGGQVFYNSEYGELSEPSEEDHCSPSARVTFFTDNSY
Serine/threonine-protein kinase Nek7 (Homo sapiens), sequence (Q8TDX7 whole entry, looked up): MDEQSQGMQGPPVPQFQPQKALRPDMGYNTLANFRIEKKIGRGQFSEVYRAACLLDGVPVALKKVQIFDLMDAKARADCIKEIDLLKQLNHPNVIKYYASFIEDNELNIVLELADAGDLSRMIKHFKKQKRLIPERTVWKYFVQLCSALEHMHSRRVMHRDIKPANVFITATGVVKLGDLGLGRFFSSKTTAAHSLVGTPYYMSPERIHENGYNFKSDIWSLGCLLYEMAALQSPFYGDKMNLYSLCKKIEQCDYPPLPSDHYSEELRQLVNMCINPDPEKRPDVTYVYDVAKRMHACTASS
Serine/threonine-protein kinase Nek6 (Homo sapiens), sequence (Q9HC98 whole entry): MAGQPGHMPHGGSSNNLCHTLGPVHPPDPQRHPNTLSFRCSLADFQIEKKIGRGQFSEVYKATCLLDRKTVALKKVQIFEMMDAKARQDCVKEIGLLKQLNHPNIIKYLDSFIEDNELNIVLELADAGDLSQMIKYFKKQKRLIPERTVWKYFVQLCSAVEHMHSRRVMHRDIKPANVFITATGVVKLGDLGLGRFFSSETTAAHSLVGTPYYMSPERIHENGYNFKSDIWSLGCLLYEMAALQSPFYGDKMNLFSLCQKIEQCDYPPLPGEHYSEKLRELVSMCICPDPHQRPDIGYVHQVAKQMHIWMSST
Serine/threonine-protein kinase PLK1 (Homo sapiens), sequence (P53350 whole entry): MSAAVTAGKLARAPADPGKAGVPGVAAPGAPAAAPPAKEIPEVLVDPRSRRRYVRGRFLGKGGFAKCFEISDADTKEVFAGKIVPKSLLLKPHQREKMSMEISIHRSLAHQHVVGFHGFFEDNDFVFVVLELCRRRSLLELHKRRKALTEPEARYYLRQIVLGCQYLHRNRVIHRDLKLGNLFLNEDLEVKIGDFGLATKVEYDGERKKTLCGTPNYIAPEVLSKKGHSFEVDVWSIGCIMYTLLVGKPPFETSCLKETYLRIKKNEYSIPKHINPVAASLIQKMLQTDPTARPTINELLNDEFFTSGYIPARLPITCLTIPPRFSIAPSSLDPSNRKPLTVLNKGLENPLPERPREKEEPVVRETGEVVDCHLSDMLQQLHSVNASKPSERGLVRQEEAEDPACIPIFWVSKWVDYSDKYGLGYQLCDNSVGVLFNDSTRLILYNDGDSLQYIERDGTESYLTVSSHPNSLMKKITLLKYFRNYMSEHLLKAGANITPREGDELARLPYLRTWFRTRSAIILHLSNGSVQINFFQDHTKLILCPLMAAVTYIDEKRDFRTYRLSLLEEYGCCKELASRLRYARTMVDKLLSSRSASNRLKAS
Macrophage colony-stimulating factor 1 receptor (Homo sapiens), sequence (P07333 whole entry): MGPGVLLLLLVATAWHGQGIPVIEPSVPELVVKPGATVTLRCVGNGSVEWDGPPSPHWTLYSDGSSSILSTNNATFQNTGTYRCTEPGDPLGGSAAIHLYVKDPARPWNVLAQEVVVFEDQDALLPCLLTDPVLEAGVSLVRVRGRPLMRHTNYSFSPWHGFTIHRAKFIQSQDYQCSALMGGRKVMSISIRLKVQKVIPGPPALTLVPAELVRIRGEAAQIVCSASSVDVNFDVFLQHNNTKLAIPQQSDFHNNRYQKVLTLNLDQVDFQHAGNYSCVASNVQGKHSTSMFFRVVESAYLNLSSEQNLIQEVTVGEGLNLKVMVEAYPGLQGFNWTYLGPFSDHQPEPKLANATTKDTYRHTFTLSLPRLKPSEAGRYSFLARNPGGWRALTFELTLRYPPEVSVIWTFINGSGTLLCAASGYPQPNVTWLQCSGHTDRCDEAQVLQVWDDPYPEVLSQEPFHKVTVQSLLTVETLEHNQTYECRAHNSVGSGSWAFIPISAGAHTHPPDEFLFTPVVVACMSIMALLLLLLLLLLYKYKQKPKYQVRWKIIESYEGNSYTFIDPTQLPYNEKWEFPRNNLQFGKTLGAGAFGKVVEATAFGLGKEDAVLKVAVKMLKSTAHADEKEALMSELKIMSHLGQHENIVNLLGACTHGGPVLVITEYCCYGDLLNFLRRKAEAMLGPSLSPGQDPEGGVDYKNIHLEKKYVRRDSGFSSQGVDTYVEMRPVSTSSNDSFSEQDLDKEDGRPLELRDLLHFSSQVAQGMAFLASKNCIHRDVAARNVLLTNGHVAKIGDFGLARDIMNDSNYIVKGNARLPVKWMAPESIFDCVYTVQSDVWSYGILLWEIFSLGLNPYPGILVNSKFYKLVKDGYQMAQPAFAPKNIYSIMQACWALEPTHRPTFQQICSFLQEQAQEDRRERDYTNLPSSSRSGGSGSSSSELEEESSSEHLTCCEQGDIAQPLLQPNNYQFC

Compound	inhibition [1]	inhibition [2]	inhibition [3]	inhibition [4]	inhibition [5]	inhibition [6]	inhibition [7]	inhibition [8]	inhibition [9]	inhibition [10]	inhibition [11]	inhibition [12]	inhibition [13]	inhibition [14]	inhibition [15]	inhibition [16]	inhibition [17]	inhibition [18]	inhibition [19]	inhibition [20]
NS(=O)(=O)c1ccc(N/C=C2\C(=O)Nc3ccc4ncsc4c32)cc1	41.9%	2.04%	3.28%	6.71%	8.52%	1.42%	4.37%	1.21%	7.53%	5.84%	22.4%	4.2%	4.96%	40.1%	81.1%	38.2%	93.1%	29.5%	58.6%	2.85%
CCn1c(-c2nonc2N)nc2c(C#CCN)ncc(OCCCN)c21	2.04%	-2.66%	-3.17%	-4.61%	-4.57%	-0.99%	-1.85%	-5.43%	-9.67%		-9.04%	-5.66%	-6.34%	-4.74%	7.13%	-2.4%	1.59%	-1.23%	0.9%	0.54%
NS(=O)(=O)c1ccc(-c2ccc3c(NC(=O)C4CC4)n[nH]c3c2)cc1	3.02%	1.11%	1.6%	3.54%	2.84%	1.03%	0.35%	2.6%	1.74%	5.05%	3.68%	2.16%	2.23%	2.82%	8.24%	0.96%	1.51%	0.18%	1.78%	1.45%
